Compounds with a hit are over-represented: about 2.3% of the library has one in this group of screens.
CHO-K1 Ca antag: M1 antagonist counterscreen hit in parental CHO-K1 cells. ATP-induced calcium, Fluo-8 fluorescence. inhibition, % at 3 µM. 0.6% of 360,000 active;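 active means inhibition above a per-plate cutoff, the plate's mean sample inhibition plus 3 SD, cut at about 24% in these data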
M1 ag: agonists of human M1 muscarinic receptor; CHO-K1 hM1, Fluo-8 calcium fluorescence, agonist mode; 0% DMSO, 100% acetylcholine EC100; activation, % at 3 µM; 0.33% of 360,000 active; AID 588814;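 active means activation above the run's mean compound activation plus 3 SD, cut at about 16% in these data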;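 further: peak over basal fluorescence ratio within a 140 s kinetic read after compound addition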
Target sequence (P11229 whole entry, looked up): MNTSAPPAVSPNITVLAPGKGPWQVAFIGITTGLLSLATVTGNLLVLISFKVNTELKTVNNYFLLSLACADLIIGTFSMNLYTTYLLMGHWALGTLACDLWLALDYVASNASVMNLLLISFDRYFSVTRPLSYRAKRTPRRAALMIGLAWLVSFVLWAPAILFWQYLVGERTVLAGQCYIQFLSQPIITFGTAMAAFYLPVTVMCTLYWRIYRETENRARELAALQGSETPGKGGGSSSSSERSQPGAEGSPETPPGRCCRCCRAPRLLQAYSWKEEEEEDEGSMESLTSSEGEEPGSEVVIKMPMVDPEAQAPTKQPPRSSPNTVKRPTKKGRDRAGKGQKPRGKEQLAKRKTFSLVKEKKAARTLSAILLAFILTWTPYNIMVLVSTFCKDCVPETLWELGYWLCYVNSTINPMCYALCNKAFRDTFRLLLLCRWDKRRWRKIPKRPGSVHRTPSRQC
CHRM1 PAM: positive allosteric modulators of human M1 muscarinic receptor | 0.088% of 360,000 active | activation, % at 3 µM | AID 588819 | P11229 | CHO-K1 hM1, Fluo-8 calcium fluorescence, ACh EC20; 0% = ACh EC20, 100% = maximal ACh; in the data active means activation above about 19%, passing the limit was not always enough
CHRM1 antagonist: human CHRM1 antagonism. CHO-K1 hM1, Fluo-8 calcium fluorescence, ACh EC80 antagonist. inhibition, % at 3 µM. 1.3% of 360,000 active. AID 588852;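 active means percent inhibition above its own plate's cutoff, namely the mean of that plate's compound wells plus 3 SD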;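 further: peak over basal fluorescence ratio during 140 s after agonist addition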
M1 ag parental: nonselective activator or artifact in parental CHO-K1 cells; Fluo-8 calcium fluorescence; scaled to maximal ATP response, vehicle zero; activation, % at 3 µM; 0.48% of 360,000 active; AID 602248; in the data active means activation above about 15%;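 further: untransfected CHO-K1 host cells lacking M1 receptor as counterscreen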
CHO-K1 Ca PAM: counter-screen for M1 PAMs: effect in parental CHO-K1 cells. ATP EC20, Fluo-8 calcium fluorescence; 0% at ATP EC20, 100% at ATP max. activation, % at 3 µM. 0.02% of 360,000 active. AID 602247;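 active means activation above the run cutoff, the mean activation of all test compounds plus 3 SD, cut at about 40% in these data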;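 further: peak over basal fluorescence ratio in a 140 s read after ATP addition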
Each line names hits and unclear results; the compound was inactive in the other large screens.

Cc1cc(C)c(OCC(=O)Nc2ccccc2N2CCCCC2)c(C)c1	none
CCOC(=O)c1ccc(CNCc2ccc(Br)cc2)cc1	CHRM1 antagonist 65
COc1cccc(CN(C)C(=O)c2ccc(S(=O)(=O)Nc3cccc(C)c3C)cc2)c1OC	none
O=C(CC1Nc2ccccc2NC1=O)Nc1ccc2c(c1)OCO2 (centres undefined)	CHO-K1 Ca antag 28.1
Cc1cc(C)c(C(=O)Nc2ccc(Br)c(C(F)(F)F)c2)c(C)c1	CHRM1 antagonist 65
COc1ccc(-c2n[nH]c(C)c2-c2ccc(Cl)cc2)c(O)c1OC	CHO-K1 Ca antag 27, CHRM1 antagonist 35
CC(C)(C)OC(=O)NCCCC[C@@H](C(=O)NCCCCCCCCCCC(=O)N1CCN(C(=O)OC(C)(C)C)CC1)n1cc(CCO)nn1	none
O=C(Nc1cccc(Cl)c1)Nc1cc(S(=O)(=O)N2CCCCC2)ccc1Cl	CHO-K1 Ca antag 38, CHRM1 antagonist 25
O=C(CSC1=NS(=O)(=O)c2cc(Cl)ccc2N1)NCc1ccc(F)cc1	CHO-K1 Ca antag 30
C=CC[C@H](CC(=O)N(CCO)Cc1ccccc1)C(=O)NC[C@H](OC(=O)[C@@H](CC=C)Cc1ccc(F)cc1)c1ccccc1	CHRM1 antagonist 43.2
O=C(NCCCNC(=O)c1c(F)cccc1F)c1c(F)cccc1F	none
CC1=C(C(=O)N(C)C)CC(CC(=O)NCCCCc2ccccc2)C(=O)N1Cc1ccc(F)cc1 (centres undefined)	M1 ag 35
Cc1ccc(Nc2nc(-c3c(C)nc4ccccn34)cs2)cc1	CHRM1 antagonist 23
O=C(NNC(=S)NC(=O)c1ccccc1[N+](=O)[O-])c1ccccc1[N+](=O)[O-]	none
C[C@@H]1CN([C@H](C)CO)C(=O)CCCn2cc(nn2)CO[C@H]1CN(C)S(=O)(=O)c1ccc(F)cc1	CHO-K1 Ca antag 26
COc1ccc(NC(=S)N2CCN(C(c3ccccc3)c3ccccc3)CC2)cc1OC	CHRM1 antagonist 38
CCN1CCN(c2ncnc3c2c(-c2ccccc2)cn3-c2ccc(F)cc2)CC1	none
COc1ccc(-c2cc(-c3nc4ccccn4c3NCc3ccccc3)ccc2OC)cc1	CHO-K1 Ca antag 52, CHRM1 antagonist 87
O=C(O)c1cc2c(cc1Cl)N1CCCCCC1=NS2(=O)=O	none
COCCNc1nc(-c2ccc(Cl)cc2C)c2sccc2n1	none
N#CC1(NC(=O)COc2ccccc2[N+](=O)[O-])CCCCC1	CHRM1 antagonist 37.3
O=C(c1ccco1)N1N=C(c2ccc3nccnc3c2)CC1c1ccccc1 (centres undefined)	CHO-K1 Ca PAM 46.8
C=C1C(=O)O[C@@H]2[C@H]1[C@@H](OC(=O)/C(C)=C/C)C/C(C)=C\C(=O)/C=C(\C)[C@@H]2O	none
CN(C)Cc1cc(C(F)(F)F)ccc1C(O)(c1ccccc1)c1ccccc1	CHRM1 antagonist 101
O=C1CSC(c2ccccn2)N1c1ccc(C(F)(F)F)cc1 (centres undefined)	none
Cc1ccc(NC(=O)C2CCCN(C3=NS(=O)(=O)c4ccccc43)C2)c(O)c1 (centres undefined)	CHO-K1 Ca antag 26.3
Cc1sc[n+](CC(=O)c2ccc(Br)cc2)c1C	none
COc1ccc(C(=O)CCc2ccccc2)c(O)c1	CHO-K1 Ca antag 29
COc1cccc(N2CCN(c3ccc4nnc(CCC(=O)Nc5ccc(C)cn5)n4n3)CC2)c1	none
COc1cccc(-c2nn(C)c3sc(C(=O)N4CCOCC4)cc23)c1	none
C[C@H](NC(=O)N1CCn2c1nc1ccccc12)C(=O)NCCc1ccccc1	none
CSc1ccc(Cn2nnc(C(=O)NCc3ccccc3)c2N)cc1	M1 ag 34, M1 ag parental 19
C#CCN(C(=O)c1ccc(OC2CCN(Cc3ccccn3)CC2)cc1)C1CCCCC1	none
Cc1ccc(C)c(NC(=O)CN(C)C(C)C(=O)N2CC(C)CC(C)C2)c1 (centres undefined)	none
N#C/C(=N\Nc1cccc(C(F)(F)F)c1)C(=O)c1csc(-c2cccnc2)n1	CHO-K1 Ca antag 24
N#CC(C#N)=c1ccc2c(c1)NC1(CCCCC1)N=2	none
O=C(Cn1nc2n(c1=O)-c1ccccc1SC2)N/N=C/c1cccnc1	none
CN1CCS/C1=C\C=C1/SC(=S)N(CC(=O)O)C1=O	M1 ag parental 39.6
CCN1C(=O)S/C(=C/c2ccc(Sc3nc4ccccc4[nH]3)o2)C1=O	CHRM1 antagonist 30.7
Cc1cc(C)c(S(C)(=O)=O)c(Oc2cccc(C(F)(F)F)c2)n1	none
O=C1CN(S(=O)(=O)c2cccc(C(=O)O)c2)c2ccccc2N1	none
O=C(N[C@H]1C/C=C\C[C@@H](CC(=O)N(CCO)Cc2ccccc2)C(=O)NC[C@H](c2ccccc2)OC1=O)OCC1c2ccccc2-c2ccccc21	none
CC(C)C[C@H]1CNC(=O)C(=O)N1CC1CCN(CC2CCC(C)CC2)CC1 (some centres undefined)	CHRM1 antagonist 39
Brc1cccc(OCCCCN2CCCCC2)c1	CHRM1 antagonist 78.1
O=C(O)c1cccc(S(=O)(=O)Nc2ccccc2N2CCOCC2)c1	CHRM1 antagonist 54
COC(=O)c1ccccc1OCCN1CCCCCC1	none
Cn1cccc1/C=N/N1CCN(c2ccccc2)CC1	none
Cc1ccn2c(NCc3ccccc3)c(-c3cccc(SC4CCCCC4)c3)nc2c1	none
COc1ccc(OC)c(NC(=O)Nc2ccc3[nH]ccc3c2)c1	CHO-K1 Ca antag 59
Cc1ccnc(N/C=C(\C#N)c2nc(-c3cccc(Br)c3)cs2)c1	CHO-K1 Ca antag 39, M1 ag 161, CHRM1 antagonist 43, M1 ag parental 85
CCOC(=O)C1(C)CCN1C(=O)c1cc(C)n(C(C)(C)C)n1 (centres undefined)	none
CN(CC(=O)Nc1cccc(F)c1)C(=O)CC1CC2CCC1C2 (centres undefined)	none
Nc1ccc(-n2nncc2-c2ccc(Cl)cc2)cc1	M1 ag parental 17
CCCCNC(=O)C1CCN(Cc2ccc(OCc3ccccc3)c(OC)c2)CC1	none
COc1ccc(/C=C/CN2CCC(Oc3ccc(C(=O)N4CCCCC4)cc3)CC2)cc1	CHRM1 antagonist 43.7
COCCNC(=O)c1[nH]c(C(F)(F)F)nc1-c1ccccc1	none
COc1cccc(N2CCN(CC(=O)Nc3ccccc3C(=O)NCc3ccccc3)CC2)c1	CHRM1 antagonist 34
CCOC(=O)c1ccccc1-n1c(C)cc(C2N=C(N)Nc3nc4ccccc4n32)c1C (centres undefined)	CHRM1 antagonist 81
O=C(c1cn(-c2ccccc2)nc1-c1ccc(F)cc1)N1CCCCC1	M1 ag parental 17
COc1ccc(N/N=C(\C#N)C(=N)SCc2ccccc2)cc1	M1 ag parental 18
N#C/C(=C\Nc1ccc2cn[nH]c2c1)c1nc(-c2ccccc2)cs1	none
